# Assay results as given in PubChem BioAssay (EPA / NIEHS).
# Active and inactive are the calls of the source. Rule for the calls: active = hit-call score of the fitted dose curve at least 0.9, where 1 is the maximum; inactive = score below 0.9.
# Assays:
# Details in all cases: mRNA level, 48 h; actives raise or lower the signal
# [1] = read-out: flavin-containing dimethylaniline monooxygenases 3 (FMO3), FMO3 (gene 2328); test: LTEA_HepaRG_FMO3: Life Technologies and Expression Analysis (LTEA) Assay for flavin-containing dimethylaniline monooxygenases 3 (FMO3) using HepaRG (AID 2283453);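 for AC50: differentiated human HepaRG liver cells in serum-free induction medium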
# Summary of the method: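 FMO3 transcript quantified by TaqMan qRT-PCR against three housekeeping genes after 48 h chemical exposure of HepaRG cells. Eight-point half-log series, top 100 uM, 0.5% DMSO vehicle; phenobarbital 1mM induction control; up- or down-regulation fitted.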
# [2] = read-out: Cytochrome P450 (CYP1A1), CYP1A1 (gene 1543); test: LTEA_HepaRG_CYP1A1: Life Technologies and Expression Analysis (LTEA) Assay for Cytochrome P450 (CYP1A1) using HepaRG (AID 2283454)
# Summary of the method: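 qRT-PCR read-out: CYP1A1 transcript normalized to three housekeeping genes, fitted bidirectionally against 0.5% DMSO vehicle baseline. Human HepaRG cells, 48 h chemical exposure, 8-point half-log series topping at 100 uM.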
# [3] = read-out: CFLAR gene, CFLAR (gene 8837); test: LTEA_HepaRG_CFLAR: Life Technologies and Expression Analysis (LTEA) Assay for CFLAR gene using HepaRG (AID 2283455)
# Summary of the method: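 qRT-PCR read-out (Fluidigm/TaqMan) of CFLAR mRNA, normalized to three housekeeping genes, in differentiated human HepaRG cells after 48 h chemical exposure; 8-point half-log series from 100 uM in 0.5% DMSO; bidirectional curve fitting versus DMSO.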
# [4] = read-out: Forkhead box O1 (FOXO1), FOXO1 (gene 2308); test: LTEA_HepaRG_FOXO1: Life Technologies and Expression Analysis (LTEA) Assay for Forkhead box O1 (FOXO1) using HepaRG (AID 2283456)
# Summary of the method: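 HepaRG, 48 h exposure, 8-pt half-log series from 100 uM in 0.5% DMSO, duplicates; Fluidigm qRT-PCR mRNA, housekeeping-normalised; bidirectional fit vs DMSO baseline.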
# [5] = read-out: growth arrest and DNA damage 45 (GADD45A), GADD45A (gene 1647); test: LTEA_HepaRG_GADD45A: Life Technologies and Expression Analysis (LTEA) Assay for growth arrest and DNA damage 45 (GADD45A) using HepaRG (AID 2283458)
# Summary of the method: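 GADD45A expression was measured by TaqMan qRT-PCR against three housekeeping genes (ACTB, GAPDH, POLR2A) after 48 h treatment of HepaRG cells. Eight-point half-log series up to 100 uM in 0.5% DMSO, run in duplicate.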
# [6] = read-out: Forkhead box O3 (FOXO3), FOXO3 (gene 2309); test: LTEA_HepaRG_FOXO3: Life Technologies and Expression Analysis (LTEA) Assay for Forkhead box O3 (FOXO3) using HepaRG (AID 2283459)
# Summary of the method: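 qRT-PCR readout of FOXO3 transcript, normalized to three housekeeping genes (ACTB, GAPDH, POLR2A); gain or loss fitted against 0.5% DMSO vehicle. HepaRG cells, 48 h chemical exposure, 8-point half-log series, top 100 uM.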
# [7] = read-out: ABC Transporter (ABCB1), ABCB1 (gene 5243); test: LTEA_HepaRG_ABCB1: Life Technologies and Expression Analysis (LTEA) Assay for ABC Transporter (ABCB1) using HepaRG (AID 2283460)
# Summary of the method: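 HepaRG, 48 h exposure, 8-pt half-log series from 100 uM, 0.5% DMSO vehicle, duplicates. Readout: ABCB1 transcript by Fluidigm TaqMan qRT-PCR, housekeeping-normalized; bidirectional curve fit vs DMSO baseline.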
# [8] = read-out: growth arrest and DNA damage 45 (GADD45B), GADD45B (gene 4616); test: LTEA_HepaRG_GADD45B: Life Technologies and Expression Analysis (LTEA) Assay for growth arrest and DNA damage 45 (GADD45B) using HepaRG (AID 2283461)
# Summary of the method: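 qRT-PCR read-out (Fluidigm TaqMan, housekeeping-normalized) of mRNA change in human HepaRG cells after 48 h chemical exposure; 8-point curve, top 100 uM, half-log steps, 0.5% DMSO vehicle; gain or loss fitted relative to DMSO baseline.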
# [9] = read-out: ABC Transporter (ABCC3), ABCC3 (gene 8714); test: LTEA_HepaRG_ABCC3: Life Technologies and Expression Analysis (LTEA) Assay for ABC Transporter (ABCC3) using HepaRG (AID 2283462)
# Summary of the method: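 qRT-PCR read-out of ABCC3 transcript, normalized to three housekeeping genes (ACTB, GAPDH, POLR2A), after 48 h chemical exposure of human HepaRG cells. Eight half-log concentrations, highest 100 uM, in 0.5% DMSO; gain or loss fitted relative to DMSO baseline.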
Compound,outcome [1],AC50 [2],outcome [3],outcome [4],outcome [5],outcome [6],outcome [7],outcome [8],outcome [9],outcome [2],AC50 [1],AC50 [3],AC50 [4],AC50 [6],AC50 [7],AC50 [8],AC50 [9],AC50 [5]
CCc1ccc(O)c(C(C)(C)C)c1,inactive,50 µM (active),inactive,inactive,inactive,inactive,inactive,inactive,inactive,,,,,,,,,
C[C@@H](Oc1ccc(CNC(=O)c2cccnc2Oc2ccc3c(c2)OCO3)c(F)c1)C(=O)O,inactive,,inactive,inactive,inactive,inactive,inactive,inactive,inactive,inactive,,,,,,,,
OC[C@H]1O[C@@](CO)(O[C@H]2O[C@H](CO)[C@@H](O)[C@H](O)[C@H]2O)[C@@H](O)[C@@H]1O,inactive,67.1 µM (active),inactive,inactive,inactive,inactive,inactive,inactive,inactive,,,,,,,,,
O=C(O)c1cccc(C(=O)O)c1,inactive,50 µM (active),inactive,inactive,inactive,inactive,inactive,inactive,inactive,,,,,,,,,
c1ccc2c(c1)-c1cccc3c1c-2cc1ccccc13,,0.851 µM (active),,,inactive,,,,,,18.4 µM (active),10.6 µM (active),5.04 µM (active),4.9 µM (active),15.5 µM (active),11.3 µM (active),21 µM (active),
CC[C@H](C)C(=O)O[C@H]1C[C@H](O)C=C2C=C[C@H](C)[C@H](CC[C@@H](O)C[C@@H](O)CC(=O)O)[C@H]21,inactive,9.15 µM (active),inactive,inactive,inactive,inactive,inactive,inactive,inactive,,,,,,,,,
CC(C)C(=O)Nc1ccc([N+](=O)[O-])c(C(F)(F)F)c1,,11.3 µM (active),,,,inactive,inactive,inactive,inactive,,50 µM (active),50 µM (active),50 µM (active),,,,,67.9 µM (active)
C[C@]12C=CC(=O)C=C1CC[C@H]1[C@@H]3C[C@@H](O)[C@](O)(C(=O)CO)[C@@]3(C)C[C@H](O)[C@@]12F,inactive,50 µM (active),inactive,inactive,inactive,inactive,inactive,inactive,inactive,,,,,,,,,
